High-throughput results (PubChem)
Sampled rows, rich in hits. Any-hit rate of the full collection: about 1.1%.
CIT2 TOR yeast – modulators of CIT2-GFP expression in yeast, primary screen, S. cerevisiae, GFP fusion, multiplex flow cytometry, MLPCN library; S. cerevisiae CIT2-GFP strain, 3 h; 100 means same as DMSO wells; GFP response vs DMSO, % at 10 µM; hit rate 0.065% among 320,000;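 active = GFP response relative to DMSO above a set limit, near the screen mean plus 3 SD, cut at about 150% in these data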;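 note: ratio of well median GFP fluorescence to mean of DMSO wells on the plate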
AGP1-GFP MLPCN – modulators of AGP1-GFP expression in yeast TOR pathway, primary screen, cell-based, multiplex flow cytometry, S. cerevisiae, MLPCN library; 3 h; GFP as percent of DMSO wells; hit rate 0.02% among 320,000; GFP response vs DMSO, % at 10 µM;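 active = GFP response relative to DMSO above a set limit, near screen average plus 3 SD, cut at about 150% in these data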;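 note: median GFP channel fluorescence of the gated AGP1 strain per well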
VLA-4 inh – inhibition in human VLA-4 binding assay, primary screen, VLA-4 allosteric modulator project, MLPCN library, flow cytometry, VLA-4 expressing cells | hit rate 0.2% among 330,000 | Integrin alpha-4 (Homo sapiens), P13612 | inhibition, % (about 7 µM as worked out from the volumes in the protocol) | ligand binding flow cytometry; in the data active = inhibition above about 50%
Target sequence (P13612 whole entry, looked up): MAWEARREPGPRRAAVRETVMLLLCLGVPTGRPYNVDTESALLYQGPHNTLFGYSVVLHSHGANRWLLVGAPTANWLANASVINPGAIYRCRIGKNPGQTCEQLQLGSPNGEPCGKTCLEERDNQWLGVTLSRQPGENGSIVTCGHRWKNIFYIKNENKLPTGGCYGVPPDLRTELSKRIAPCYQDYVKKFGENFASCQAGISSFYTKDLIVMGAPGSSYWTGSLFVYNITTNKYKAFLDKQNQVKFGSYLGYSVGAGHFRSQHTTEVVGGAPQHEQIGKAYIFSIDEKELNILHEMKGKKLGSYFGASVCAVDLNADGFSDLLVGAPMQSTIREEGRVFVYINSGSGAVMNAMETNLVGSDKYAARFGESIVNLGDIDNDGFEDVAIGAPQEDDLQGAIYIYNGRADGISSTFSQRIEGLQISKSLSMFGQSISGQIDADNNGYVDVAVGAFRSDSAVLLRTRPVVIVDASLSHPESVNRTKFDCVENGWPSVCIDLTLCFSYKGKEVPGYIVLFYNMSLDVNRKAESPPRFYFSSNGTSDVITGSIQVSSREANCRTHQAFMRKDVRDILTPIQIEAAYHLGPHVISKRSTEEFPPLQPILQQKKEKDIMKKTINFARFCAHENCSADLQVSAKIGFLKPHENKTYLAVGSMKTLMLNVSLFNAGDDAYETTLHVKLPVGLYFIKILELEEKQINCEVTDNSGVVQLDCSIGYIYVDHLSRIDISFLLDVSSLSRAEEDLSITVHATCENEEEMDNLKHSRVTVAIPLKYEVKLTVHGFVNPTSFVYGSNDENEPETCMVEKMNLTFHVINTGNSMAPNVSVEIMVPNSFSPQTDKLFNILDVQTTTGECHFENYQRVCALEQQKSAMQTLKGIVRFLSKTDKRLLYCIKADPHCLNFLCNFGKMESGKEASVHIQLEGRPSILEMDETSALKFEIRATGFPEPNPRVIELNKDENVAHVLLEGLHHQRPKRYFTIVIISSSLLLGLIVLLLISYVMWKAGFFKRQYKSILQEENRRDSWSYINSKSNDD
LAP4 TOR yeast – modulators of LAP4-GFP expression in yeast, primary screen, S. cerevisiae, multiplex flow cytometry, MLPCN library; 3 h; median GFP as percent of DMSO wells; GFP response vs DMSO, % at 10 µM; hit rate 0.34% among 320,000;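 active = GFP response vs DMSO above a set limit, about the screen mean plus 3 SD, cut at about 150% in these data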
MEP2-GFP yeast – modulators of MEP2-GFP levels in yeast, primary screen, S. cerevisiae, multiplex flow cytometry, MLPCN library; S. cerevisiae MEP2-GFP strain, 3 h; 100% = DMSO control level; GFP response vs DMSO, % at 10 µM; hit rate 0.51% among 330,000; AID 2016, 2009;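 active = GFP response versus DMSO above a set limit, roughly screen mean plus 3 SD, cut at about 180% in these data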;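 note: median GFP fluorescence of the barcode-gated MEP2-GFP cells per well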
RPL19A-GFP yeast – RPL19A-GFP expression modulators in yeast, primary screen, cell-based, S. cerevisiae, multiplex flow cytometry, MLPCN; percent response vs DMSO, % at 10 µM; hit rate 0.3% among 330,000; AID 2025, 2009; S. cerevisiae RPL19A-GFP strain, 3 h; stronger effect = lower value;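 active = percent response vs DMSO below 50%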;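 note: median channel GFP fluorescence of the barcoded RPL19A-GFP strain; ratio of sample median GFP to plate DMSO average so 100% = DMSO; lower means less RPL19A-GFP as with rapamycin TOR inhibition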
LAP4-GFP pick2 – LAP4-GFP expression modulators in yeast, confirmation, cell-based, second cherry pick, flow cytometry; S. cerevisiae LAP4-GFP strain, 3 h; hit rate 20% among 590; GFP response vs DMSO, % at 10 µM; shares compounds with LAP4 TOR yeast;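 active = GFP signal as percent of the solvent control above about 150%, meaning raised reporter expression, limit read from the data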;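 note: ratio of well median GFP fluorescence to plate DMSO mean so 100% = DMSO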
MEP2 cherry2 – modulators of MEP2-GFP levels in yeast, confirmation, S. cerevisiae, flow cytometry GFP, second cherry picks; AID 2622, 2010; S. cerevisiae MEP2-GFP strain, 3 h; shares compounds with LAP4 TOR yeast; hit rate 10% among 590; GFP response vs DMSO, % at 10 µM;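 active = GFP signal above 150% of the solvent control wells, that is a rise of more than half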;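 note: median channel GFP fluorescence of all gated yeast cells per well; ratio of median GFP to plate DMSO average so 100% = DMSO level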
RPL19A-GFP pick2 – RPL19A-GFP modulators in TOR pathway yeast, confirmation, cell-based, S. cerevisiae, flow cytometry, second cherry pick. AID 2623, 2010. hit rate 3% among 590. GFP response vs DMSO, % at 10 µM. S. cerevisiae RPL19A-GFP strain, 3 h; stronger effect = lower value; 100% means same as DMSO wells. shares compounds with LAP4 TOR yeast;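 active = under 65% GFP response relative to DMSO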;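 note: median GFP channel fluorescence per well over the all cells gate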
CIT2 GFP CP2 – modulators of CIT2-GFP expression in yeast, confirmation, flow cytometry, second cherry pick, single plex | shares compounds with LAP4 TOR yeast | S. cerevisiae CIT2-GFP strain, 3 h; DMSO control wells read 100% | GFP response vs DMSO, % at 10 µM | hit rate 8% among 590 | AID 2624, 2010;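 active = GFP response vs DMSO above about 150%, limit read from the data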;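 note: median green fluorescence per well over all gated yeast cells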
AGP1 GFP CP2 – AGP1-GFP expression modulators, hit retest, confirmation, cell-based, flow cytometry, S. cerevisiae, cherry pick set 2. shares compounds with LAP4 TOR yeast. S. cerevisiae AGP1-GFP strain, 3 h. percent response vs DMSO, % at 10 µM. 590 tested, under 10 active;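 active = over 150 percent of DMSO response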;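 note: median GFP channel fluorescence over all cells without mother daughter split; sample median GFP divided by mean DMSO control so 100% equals DMSO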
Yeast autofluor – compound autofluorescence in yeast s288c, dose response, artefact control for yeast TOR pathway GFP screen, s288c strain; AID 2757, 2010; fluorescence change (kMESF span) at 33 µM; shares compounds with LAP4 TOR yeast; 610 tested, under 10 active; S. cerevisiae s288c, 520 nm autofluorescence, flow cytometry, 3 h; stronger effect = higher value; zero means same as solvent-only cells;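 active = fluorescence span over the dose series, or activity score, above about 33, limit read from the data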
Yeast autofl DR – autofluorescence of compounds in yeast s288c, dose response, artefact control for yeast TOR pathway GFP screen, primary hits, KU SAR, s288c parental. fluorescence change (span) at 33 µM. S. cerevisiae s288c parental, compound autofluorescence, flow cytometry, 3 h. shares compounds with LAP4 TOR yeast. 110 tested, under 10 active;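 active = fluorescence change span, or the activity score built from it, above 25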
TORC1 bypass – wild-type yeast growth inhibition sparing TORC1 bypass cells, mechanism study for yeast TOR pathway GFP screen, BY4741 wild type, TORC1 bypass strain; shares compounds with LAP4 TOR yeast; S. cerevisiae BY4741 spot growth rating, 48-72 h; stronger effect = lower value; growth rating (0-3) at 30 µM; 120 tested, under 10 active;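 active = growth rating at most 1 for wild type yeast while the TORC1 bypass strain still grows fully, rated 3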
Numbers without * were called inactive; . = not tested or not shown; + = active, no number; [ ] = dose if it differs, or a comment.

SMILES	CIT2 TOR yeast	AGP1-GFP MLPCN	VLA-4 inh	LAP4 TOR yeast	MEP2-GFP yeast	RPL19A-GFP yeast	LAP4-GFP pick2	MEP2 cherry2	RPL19A-GFP pick2	CIT2 GFP CP2	AGP1 GFP CP2	Yeast autofluor	others
COCCSc1ccccc1C(=O)N1CCN(c2ccccc2)CC1	98	95	-4	98	90	91	.	.	.	.	.	.
Cc1cccc(NC(=O)Cc2ccc(-c3ccccc3)cc2)n1	81	96	-39	100	96	101	.	.	.	.	.	.
Clc1cnc(N/N=C/c2cccs2)c(Cl)c1	92	83	7	158*	98	99	.	.	.	.	.	0.41
Cc1cc(C)c(S(=O)(=O)N2CCC(C(=O)NCc3ccc(Cl)cc3Cl)CC2)c(C)c1	78	114	12	151*	114	94	152*	113	101	120	107	0.2
CCOc1ccc(NC(=O)CN(C)C(=O)C2CCN(C(=O)c3ccc(Cl)cc3)CC2)cc1OCC	96	103	-2	116	98	105	.	.	.	.	.	.
COc1ccc(S(=O)(=O)NC(Cc2cnc[nH]2)C(=O)O)cc1 (configuration not stated)	99	101	38	94	99	100	.	.	.	.	.	.
CC(C)NC(=O)CC(=O)NN=C1CCCCC1	107	100	15	95	103	101	.	.	.	.	.	.
COc1cccc(C(=O)Nc2nnc(-c3ccc(F)cc3)o2)c1	109	103	16	116	104	99	.	.	.	.	.	.
COc1cccc(NS(=O)(=O)c2cc(C)ccc2OC)c1	98	.	13	107	98	101	.	.	.	.	.	.
C[C@H](NC(=O)N1CCn2c1nc1ccccc12)C(=O)NCc1ccccc1	105	100	3	92	95	96	.	.	.	.	.	.
CC(Oc1cc2oc(=O)c3c(c2cc1Cl)CCC3)C(=O)NCCN1CCOCC1 (configuration not stated)	108	24	8	90	142	58	99	106	101	105	103	-0.1
C[C@@H]1CN([C@H](C)CO)C(=O)Cc2cc(NC(=O)Cn3cnnn3)ccc2O[C@@H]1CN(C)Cc1ccc(Cl)c(Cl)c1	.	.	4	.	.	.	.	.	.	.	.	.
C=CCNC(=O)c1cc(-c2ccncc2)nc2c(C)cc(C)cc12	103	97	3	106	96	95	.	.	.	.	.	.
CCO[C@@H]1OC(C(=O)N2CCCCCCC2)=C[C@H](c2cn(C(C)=O)c3ccccc23)[C@H]1CCCO	101	93	-14	103	89	102	.	.	.	.	.	.
O=C(Nc1ccc(S(=O)(=O)N2CCCC2)cc1)c1ccc(Br)o1	107	95	6	102	106	98	.	.	.	.	.	.
CC1(C(=O)NC(=S)NNC(=O)c2ccncc2)CCCCC1	227*[may fluoresce green]	156*[may fluoresce green]	5	160*[may fluoresce green]	543*[may fluoresce green]	74	102	105	100	107	98	0.2
COc1cc2c(cc1OC)C(C)N(C(=O)c1cc3c(C)cc(C)cc3[nH]1)CC2 (configuration not stated)	95	87	-3	120	104	100	.	.	.	.	.	.
O=C(NC(=S)Nc1ccc(O)cc1)c1ccccc1Cl	84	101	-6	104	106	99	.	.	.	.	.	.
COc1ccc(C(=O)c2ccccc2)c(OCC(=O)NC2CC2)c1	90	73	-2	120	135	61	107	95	94	97	91	.
COc1ccc(/C=C2\N=C(C)OC2=O)cc1[N+](=O)[O-]	91	87	8	161*	89	98	135	110	102	101	99	.
O=C(NCCNS(=O)(=O)c1ccccc1)N1CCOCC1	94	103	11	93	95	93	.	.	.	.	.	.
COc1ccccc1/C=C/CN1CCSCC1	112	104	-3	92	107	103	.	.	.	.	.	.
O=C(O)c1ccc(COc2ccccc2C=C2C(=O)c3ccccc3C2=O)cc1	90	93	-4	104	101	102	110	110	101	108	97	0
COc1ccc(Nc2cc(Nc3cc(OC)c(OC)c(OC)c3)ncn2)cc1	99	107	5	109	103	100	.	.	.	.	.	.
CCOc1ccc(NC(=S)N2CCn3c(nc4ccccc43)C2)cc1	100	103	-8	91	100	104	.	.	.	.	.	.
O=C1c2ccccc2C(=O)N1SC1CCCCC1	56	70	14	68	78	59	96	116	101	115	101	.
